Test results taken from PubChem BioAssay AID504652 (National Center for Advancing Translational Sciences (NCATS), 2011).
About 11,000 (3.1%) of roughly 360,000 compounds were called active. The sample holds actives, similar compounds and a random draw of the others, so the mix is not that of the screen. A number with no mark means an inactive call. Rule as the data show it: active = activity change below about -30%; inactive = the rest.

Biological target: D(1A) dopamine receptor (Homo sapiens) (UniProt P21728)
Sequence (P21728 whole entry, looked up): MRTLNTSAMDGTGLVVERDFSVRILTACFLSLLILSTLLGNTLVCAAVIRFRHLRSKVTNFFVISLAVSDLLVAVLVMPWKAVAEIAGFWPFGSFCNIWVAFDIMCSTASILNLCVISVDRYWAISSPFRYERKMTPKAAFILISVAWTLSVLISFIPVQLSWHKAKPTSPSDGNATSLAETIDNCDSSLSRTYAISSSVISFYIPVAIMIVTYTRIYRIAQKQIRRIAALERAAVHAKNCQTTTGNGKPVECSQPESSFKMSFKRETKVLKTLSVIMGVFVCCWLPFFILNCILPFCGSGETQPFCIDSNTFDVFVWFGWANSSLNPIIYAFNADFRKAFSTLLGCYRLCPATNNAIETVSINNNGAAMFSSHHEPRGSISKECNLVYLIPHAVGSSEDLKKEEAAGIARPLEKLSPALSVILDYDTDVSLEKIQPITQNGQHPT
Assay: Antagonist of Human D 1 Dopamine Receptor: qHTS
Details: HEK293 TREx D1 cells, calcium flux, dopamine EC80; at 10 µM; hits give low values
Procedure, shortened: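 Tetracycline-induced HEK293 T-REx cells with force-coupled D1 receptor were loaded with a no-wash calcium dye. Compound was added after a 10 s baseline and read kinetically for 180 s; EC80 dopamine was then added and calcium flux followed another 180 s.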
% is scaled to controls: 0 for no effect and ±100 for the full control effect.

In the case of COc1ccc(S(=O)(=O)N2CCCCC2)cc1Br, the activity change, negative = inhibition is reported as -47.9% (active).
In the case of Cc1c(NC(=S)NCc2ccc(F)cc2)cccc1[N+](=O)[O-], the activity change, negative = inhibition is reported as -31.5% (active).
With Cc1c(NC(=O)/C=C/C(=O)O)cccc1[N+](=O)[O-] the activity change, negative = inhibition was -41.8% (active).
O=C(NCc1ccco1)c1sc2cccc(F)c2c1Cl was tested, and the activity change, negative = inhibition was -46.1% (active).
With O=C(CSC1=Nc2ccccc2C2=NC(c3ccccc3)C(=O)N12)NCC1CCCO1 (stereo not drawn) the activity change, negative = inhibition was -47% (active).
For CCOc1ccc(NC(=O)C(C)N2C(=O)c3ccccc3C2=O)cc1 (stereo not drawn), the activity change, negative = inhibition was -42.7% (active).
For CCOc1ccccc1NC(=O)Cn1c(=O)n(Cc2ccccc2)c(=O)c2c(C)c(C(=O)N(C)C)sc21, the activity change, negative = inhibition was -72.6% (active).
For CCC1SC2=NCCN2C1(O)c1ccc(Cl)cc1 (stereo not drawn), the activity change, negative = inhibition was -31.5% (active).
With CCN(c1ccccc1)S(=O)(=O)c1cccc(C(=O)NCc2ccccc2CN2CCOCC2)c1 the activity change, negative = inhibition was -31.4% (active).
CC1CCN(C(=O)C2CCN(S(=O)(=O)N3CCC4(CC3)OCCO4)CC2)CC1 was tested, and the activity change, negative = inhibition was -37.8% (active).
CC(C)C(=O)Nc1cccc(C(=O)Nc2ccc3c(c2)OCO3)c1 was tested, and the activity change, negative = inhibition was -43.1% (active).
With Fc1ccc(CNc2nc3ccccc3n3nnnc23)cc1 the activity change, negative = inhibition was -50.2% (active).

Point of comparison: NS(=O)(=O)c1ccc(NC(=O)C(=O)Nc2ccc3nc4n(c(=O)c3c2)CCCCC4)cc1, activity change, negative = inhibition -3.24%. Against it:
- COc1cc(C(=O)NNC(=O)c2ccc(S(=O)(=O)N3CCCCC3)cc2)cc(OC)c1OC — lower, -4.12%
- COc1ccc(F)cc1S(=O)(=O)N1CCCCC1 — higher, 1.35%
- COc1ccc(OC)c(-c2csc(-c3c(N)c(C(=O)c4ccccc4)n4ccccc34)n2)c1 — lower, -9.07%
- O=[N+]([O-])c1ccccc1NCc1ccc(Cl)cc1 — higher, -2.99%
- Cc1cccc(NC(=S)NCCc2ccc(F)cc2)c1C — lower, -6.25%
- O=C(O)/C=C/C(=O)NNc1ccc([N+](=O)[O-])cc1 — higher, 4.19%
- Cc1c(NC(=O)CCCOc2ccccc2)cccc1[N+](=O)[O-] — higher, 0.202%
- COc1ccc(-c2cccc(NS(=O)(=O)c3cc(C)c(OC)c(C)c3C)c2)nn1 — lower, -20.7%
- COc1ccc(-c2cc(C(=O)NCc3cc(OC)c(OC)c(OC)c3)[nH]n2)cc1 — lower, -10.2%
- COc1ccc(C(F)(F)F)cc1NC(=O)c1sc2nc(-c3cccs3)ccc2c1N — higher, -1.54%
- COc1ccc(Cc2nc3ccc(C(=O)NCc4ccccc4Cl)cc3o2)cc1 — lower, -19.1%
- CN1CCN(C(CNC(=O)c2ccccc2F)c2ccc3c(c2)OCO3)CC1 (stereo not drawn) — higher, 8.69%
- CCOc1cc(C(=O)NCCc2csc3nc(-c4ccc(C)cc4)nn23)cc(OCC)c1OCC — higher, 3.63%
- O=C(NCc1ccco1)c1nn2cccnc2c1Cl — higher, 15.7%
- O=C(NCc1ccco1)c1cc2sccc2n1Cc1ccc(F)cc1 — lower, -8.06%
- CCOc1ccc(N2CC(C)Cn3c2nc2c3c(=O)n(Cc3c(F)cccc3Cl)c(=O)n2C)cc1 (stereo not drawn) — higher, -2.48%
- COc1ccc(CNC(=O)c2ccc3c(c2)nc2n3CCOC2)c(OC)c1 — higher, 1.06%
- Cc1ccc(CNC(=O)CSC2=Nc3ccccc3C3=NC(C)C(=O)N23)cc1 (stereo not drawn) — higher, -1.57%
- O=C(CSc1ccc(-c2ccccc2)nn1)NCC1CCCO1 (stereo not drawn) — higher, 5.37%
- O=C(COc1ccc(Cl)cc1)Nc1ccc(-c2nc3cc(Cl)ccc3o2)c(O)c1 — higher, 3.9%
- CN(CC(=O)Nc1ccccc1F)S(=O)(=O)c1ccc2c(c1)c(=O)n(C)c(=O)n2C — higher, 8.37%
- CCOc1ccc(NC(=O)C(CC(C)C)N2Cc3ccccc3C2=O)cc1 (stereo not drawn) — higher, 6.62%
- COC(=O)c1ccc(NC(=O)C(C)N2C(=O)c3ccccc3C2=O)cc1 (stereo not drawn) — higher, -2.2%
- COc1cc2nc(SCC(=O)Nc3ccccc3F)n3nc(-c4ccccc4)nc3c2cc1OC — lower, -6.83%
- COc1ccc(CNc2nc(-c3ccc(Cl)cc3)nn2C(=O)c2ccccc2)cc1 — higher, -0.876%
- Cc1c(C(=O)N(C)C)sc2c1c(=O)n(-c1ccc(F)cc1)c(=O)n2CC(=O)N(C)c1ccccc1 — higher, -0.832%
- Cc1cccc(NC(=O)Cn2c(=O)n(Cc3ccccc3)c(=O)c3c(C)c(C)sc32)c1 — higher, -0.708%
- CCOc1ccc(OCC)c(NS(=O)(=O)c2ccc3[nH]c(=O)ccc3c2)c1 — lower, -7.27%
- CCCOc1ccc(C2=CSC3=NCCN23)cc1Cl — higher, 3.06%
- Cc1cn(C)c(CC(=O)NCc2ccccc2)c1C(=O)O — higher, 0.691%
- Cc1cc(F)ccc1NC1(c2ccccc2)C(=O)c2ccccc2C1=O — lower, -5.68%
- COc1ccc(OCCn2cc(C(=O)C3CCCCC3)c3ccccc32)cc1 — higher, 10.3%
- CCOC(=O)C1CCCN(C(=O)c2ccc(-n3ccc4ccccc43)s2)C1 (stereo not drawn) — lower, -9.46%
- Cc1ccc(Nc2c(-c3ccc(N(C)C)cc3)nc3nc[nH]n23)cc1 — higher, 1.41%
- CCOC(=O)C1CCN(C(=O)c2cccc(S(=O)(=O)N(CC)c3ccccc3)c2)CC1 — lower, -4.11%
- O=C(NCc1ccccc1CN1CCCC1)c1cccc(S(=O)(=O)Nc2ccc(F)cc2)c1 — higher, 2.42%
- COc1cccc(Cn2c(SCc3ccc(C(=O)N4CCC(C)CC4)cc3)nc3ccncc32)c1 — lower, -10.8%
- CC(C)(C)OC(=O)N1CCC(c2c(C(=O)NCCc3ccsc3)cnn2-c2ccc(F)cc2F)CC1 — lower, -6.33%
- CCOC(=O)C1CCN(C(=O)C2CCN(S(=O)(=O)N3CCCC3)CC2)CC1 — higher, -2.4%
- O=C(O)C1CCN(S(=O)(=O)N2CCOCC2)CC1 — higher, 0.172%
- CCSc1ccccc1C(=O)Nc1ccc2c(c1)OCO2 — higher, 10%
- CC(=O)Nc1cccc(C(=O)OCC(=O)c2ccc3c(c2)OCO3)c1 — higher, -0.144%
- Cc1ccc(Cn2c(=O)n(CCCC(=O)NCc3ccccc3Cl)c(=O)c3ccccc32)cc1 — higher, 5.86%
- Fc1ccc(CSc2nc(NCc3ccccc3)c3ccccc3n2)cc1 — higher, 21.1%
- CCOc1ccc(OCC)c(Nc2nc3ccccc3n3nnnc23)c1 — higher, 1.86%
